Results: PubChem BioAssay (EPA / NIEHS)
Results filed as inconclusive are left out. Calls of active or inactive are those of the source. The calls were made as follows, unless noted: active = hit-call score of the fitted dose curve at least 0.9, where 1 is the maximum; inactive = score below 0.9.

Assays:
[1] = biological target: Bile acid receptor (Homo sapiens) (UniProt Q96RI1); assay: ATG_FXR_TRANS: Attagene TRANS-FACTORIAL HepG2 Assay for Farnesoid X Receptor (FXR) (AID 2282979; active = hit-call score of the fitted dose curve at least 0.9, where 1 is the maximum;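 also: hits raise reporter mRNA above DMSO so AC50 marks FXR activation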); settings: HepG2 Attagene TRANS FXR-GAL4 reporter transcription
Sequence of Bile acid receptor (Homo sapiens) (Q96RI1 whole entry, looked up, the tested form may be a part): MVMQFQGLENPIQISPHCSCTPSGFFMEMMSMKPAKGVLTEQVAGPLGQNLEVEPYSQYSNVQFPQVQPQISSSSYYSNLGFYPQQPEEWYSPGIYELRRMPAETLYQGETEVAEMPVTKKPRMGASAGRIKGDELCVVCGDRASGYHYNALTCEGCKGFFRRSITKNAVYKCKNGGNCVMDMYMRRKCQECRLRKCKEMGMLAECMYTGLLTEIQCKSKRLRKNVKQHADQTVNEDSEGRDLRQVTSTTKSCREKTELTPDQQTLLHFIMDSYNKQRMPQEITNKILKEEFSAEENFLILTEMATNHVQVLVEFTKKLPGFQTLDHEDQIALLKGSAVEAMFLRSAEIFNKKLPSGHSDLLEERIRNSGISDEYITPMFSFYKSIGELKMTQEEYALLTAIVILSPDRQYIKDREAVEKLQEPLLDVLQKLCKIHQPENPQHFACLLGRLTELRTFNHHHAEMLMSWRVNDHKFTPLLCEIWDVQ
How it was run: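 After 24 h chemical treatment of transfected HepG2 cells, GAL4-UAS reporter transcripts driven by an exogenous FXR-GAL4 fusion were measured by RT-PCR and capillary electrophoresis. Increases over DMSO were fitted.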

[2] = biological target: Oxysterols receptor LXR-alpha (Homo sapiens) (UniProt Q13133); assay: ATG_LXRa_TRANS: Attagene TRANS-FACTORIAL HepG2 Assay for human Liver X Receptor alpha (LXRa) (AID 2282980; active = hit-call score of the fitted dose curve at least 0.9, where 1 is the maximum); settings: HepG2 Attagene TRANS reporter, LXRa transactivation
Sequence of Oxysterols receptor LXR-alpha (Homo sapiens) (Q13133 whole entry, looked up, the tested form may be a part): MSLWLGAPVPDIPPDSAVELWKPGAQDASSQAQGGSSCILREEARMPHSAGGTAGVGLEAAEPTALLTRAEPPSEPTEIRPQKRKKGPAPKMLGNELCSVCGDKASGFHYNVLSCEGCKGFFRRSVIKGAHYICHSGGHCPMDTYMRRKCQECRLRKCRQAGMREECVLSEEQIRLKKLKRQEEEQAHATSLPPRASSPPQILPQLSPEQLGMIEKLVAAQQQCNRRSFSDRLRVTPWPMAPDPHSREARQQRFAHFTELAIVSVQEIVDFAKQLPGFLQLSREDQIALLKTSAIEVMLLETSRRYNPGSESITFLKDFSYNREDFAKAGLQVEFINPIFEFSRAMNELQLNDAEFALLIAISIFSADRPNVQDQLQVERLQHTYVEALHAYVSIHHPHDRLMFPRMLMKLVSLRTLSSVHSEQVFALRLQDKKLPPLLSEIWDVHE
How it was run: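 In this multiplexed TRANS system, compounds act on HepG2 cells carrying GAL4-UAS reporter units and a receptor-GAL4 fusion for 24 h. Induced reporter RNA is amplified, fluorescently labelled and sized by capillary electrophoresis, with DMSO as baseline.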

[3] = biological target: Hepatocyte nuclear factor 4-alpha (Homo sapiens) (UniProt P41235); assay: ATG_HNF4a_TRANS: Attagene TRANS-FACTORIAL HepG2 Assay for human Hepatocyte Nuclear Factor 4 alpha (HNF4a) (AID 2282982; active = hit-call score of the fitted dose curve at least 0.9, where 1 is the maximum); settings: HepG2 HNF4a transactivation reporter, mRNA readout
Sequence of Hepatocyte nuclear factor 4-alpha (Homo sapiens) (P41235 whole entry, looked up, the tested form may be a part): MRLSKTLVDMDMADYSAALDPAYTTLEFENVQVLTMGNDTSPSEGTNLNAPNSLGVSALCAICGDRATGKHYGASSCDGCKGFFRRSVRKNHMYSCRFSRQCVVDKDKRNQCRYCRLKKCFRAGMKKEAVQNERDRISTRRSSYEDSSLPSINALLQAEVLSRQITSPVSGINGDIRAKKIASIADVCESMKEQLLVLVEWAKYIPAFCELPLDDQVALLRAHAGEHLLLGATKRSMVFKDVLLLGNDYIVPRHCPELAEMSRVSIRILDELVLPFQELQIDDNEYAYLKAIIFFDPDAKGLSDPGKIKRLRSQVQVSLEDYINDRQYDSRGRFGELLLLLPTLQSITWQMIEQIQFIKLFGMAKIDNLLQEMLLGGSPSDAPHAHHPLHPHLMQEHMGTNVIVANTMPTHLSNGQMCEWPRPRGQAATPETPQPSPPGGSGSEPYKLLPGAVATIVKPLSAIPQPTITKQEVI
How it was run: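 In this trans-factorial format, a chimeric HNF4a-GAL4 fusion drives a GAL4-UAS reporter in transfected HepG2 liver cells. After 24 h treatment, reporter mRNA induction is measured by RT-PCR with capillary electrophoresis, relative to DMSO.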

[4] = biological target: Nuclear receptor subfamily 4 group A member 2 (Homo sapiens) (UniProt P43354); assay: ATG_NURR1_TRANS: Attagene TRANS-FACTORIAL HepG2 Assay for human Nuclear Receptor Related Protein 1 (NURR1) (AID 2282985; active = hit-call score of the fitted dose curve at least 0.9, where 1 is the maximum); settings: HepG2 Attagene TRANS reporter, mRNA readout
Sequence of Nuclear receptor subfamily 4 group A member 2 (Homo sapiens) (P43354 whole entry, looked up, the tested form may be a part): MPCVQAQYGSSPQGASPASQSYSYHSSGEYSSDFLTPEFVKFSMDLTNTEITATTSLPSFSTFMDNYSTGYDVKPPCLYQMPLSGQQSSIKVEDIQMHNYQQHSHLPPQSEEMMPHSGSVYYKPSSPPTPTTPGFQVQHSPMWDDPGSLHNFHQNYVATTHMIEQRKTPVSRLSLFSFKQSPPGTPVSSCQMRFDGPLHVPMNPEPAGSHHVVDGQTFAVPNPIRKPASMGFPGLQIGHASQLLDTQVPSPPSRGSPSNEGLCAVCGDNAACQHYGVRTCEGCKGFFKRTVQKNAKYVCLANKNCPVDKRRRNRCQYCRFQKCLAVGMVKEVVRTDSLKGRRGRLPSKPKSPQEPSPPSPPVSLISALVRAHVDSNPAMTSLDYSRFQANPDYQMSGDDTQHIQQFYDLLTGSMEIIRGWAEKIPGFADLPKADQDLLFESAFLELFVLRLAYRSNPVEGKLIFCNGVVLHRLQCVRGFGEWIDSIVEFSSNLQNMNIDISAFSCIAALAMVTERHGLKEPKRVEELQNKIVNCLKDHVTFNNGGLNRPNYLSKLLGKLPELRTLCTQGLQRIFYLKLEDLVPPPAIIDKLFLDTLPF
How it was run: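 Chimeric NR-Gal4 fusion activity measured in HepG2 after 24 h treatment. Reporter transcripts detected by RT-PCR and capillary electrophoresis fluorescence; positive-direction curve fitting against DMSO.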

[5] = biological target: Transcriptional activator Myb (Homo sapiens) (UniProt P10242); assay: ATG_Myb_CIS: Attagene CIS-FACTORIAL HepG2 Assay for human Myeloblastosis (Myb) Proto-Oncogene Transcription Factor (AID 2282986); settings: HepG2 Attagene CIS-FACTORIAL Myb reporter transcription; actives raise or lower the signal
Sequence of Transcriptional activator Myb (Homo sapiens) (P10242 whole entry, looked up): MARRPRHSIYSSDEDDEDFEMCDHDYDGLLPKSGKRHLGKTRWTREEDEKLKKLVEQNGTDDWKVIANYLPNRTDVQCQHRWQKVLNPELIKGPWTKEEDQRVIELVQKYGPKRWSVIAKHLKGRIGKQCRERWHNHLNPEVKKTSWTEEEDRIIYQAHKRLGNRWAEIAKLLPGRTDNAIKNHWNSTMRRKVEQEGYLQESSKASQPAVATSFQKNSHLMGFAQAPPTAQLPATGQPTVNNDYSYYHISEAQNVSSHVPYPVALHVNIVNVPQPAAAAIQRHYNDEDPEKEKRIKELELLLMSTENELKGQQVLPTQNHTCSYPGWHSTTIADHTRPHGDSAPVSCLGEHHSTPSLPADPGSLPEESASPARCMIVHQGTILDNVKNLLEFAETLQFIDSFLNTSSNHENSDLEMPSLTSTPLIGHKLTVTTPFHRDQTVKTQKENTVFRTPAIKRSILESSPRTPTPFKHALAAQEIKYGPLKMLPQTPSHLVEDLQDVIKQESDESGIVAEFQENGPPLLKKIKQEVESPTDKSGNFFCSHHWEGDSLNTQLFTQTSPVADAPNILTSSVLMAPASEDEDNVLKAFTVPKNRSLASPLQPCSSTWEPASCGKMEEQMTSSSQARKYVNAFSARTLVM
How it was run: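 In this HepG2 transient-transfection format, cis-regulated reporter mRNA is quantified 24 h post-dosing by RT-PCR with capillary electrophoresis, fitted bidirectionally to DMSO baseline.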

[6] = biological target: Nuclear respiratory factor 1 (Homo sapiens) (UniProt Q16656); assay: ATG_NRF1_CIS: Attagene CIS-FACTORIAL HepG2 Assay for human Nuclear Respiratory Factor 1 (NRF1) Orphan Gene (AID 2282987); settings: HepG2 NRF1 cis-element reporter, Attagene multiplex; actives raise or lower the signal
Sequence of Nuclear respiratory factor 1 (Homo sapiens) (Q16656 whole entry, looked up): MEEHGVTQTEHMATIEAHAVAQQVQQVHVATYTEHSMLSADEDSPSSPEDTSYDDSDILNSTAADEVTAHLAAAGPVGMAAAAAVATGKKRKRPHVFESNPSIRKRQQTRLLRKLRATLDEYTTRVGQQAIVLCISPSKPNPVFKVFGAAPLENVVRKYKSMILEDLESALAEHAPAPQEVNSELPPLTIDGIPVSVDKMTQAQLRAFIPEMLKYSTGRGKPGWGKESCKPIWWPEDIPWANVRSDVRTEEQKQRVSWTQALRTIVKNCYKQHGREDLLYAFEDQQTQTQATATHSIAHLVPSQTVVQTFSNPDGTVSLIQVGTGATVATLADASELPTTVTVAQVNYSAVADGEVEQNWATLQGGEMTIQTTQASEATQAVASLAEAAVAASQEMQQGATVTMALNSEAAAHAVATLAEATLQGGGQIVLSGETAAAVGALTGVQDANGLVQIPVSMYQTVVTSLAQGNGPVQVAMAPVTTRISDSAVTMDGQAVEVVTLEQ
How it was run: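 Using DMSO as baseline, gain- or loss-of-signal was fitted for reporter mRNA levels in HepG2 cells transiently transfected with cis-regulated reporter units. Samples were taken 24 h after dosing and read by RT-PCR with capillary electrophoresis.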

[7] = ATG_NFI_CIS: Attagene CIS-FACTORIAL HepG2 Assay for human Nuclear Factor I (NFI) (AID 2282989); settings: HepG2 cis-regulatory reporter, NFI response element transcription; actives raise or lower the signal
How it was run: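 Read-out: reporter mRNA via RT-PCR plus capillary electrophoresis with fluorescence detection. Transiently transfected HepG2 (endogenous TF activity on cis promoters), 24 h compound exposure; gain or loss of signal fitted against DMSO.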

[8] = biological target: Myc proto-oncogene protein (Homo sapiens) (UniProt P01106); assay: ATG_Myc_CIS: Attagene CIS-FACTORIAL HepG2 Assay for human Myelocytomatosis (Myc) Proto-Oncogene Transcription Factor (AID 2282990); settings: HepG2, Attagene cis-reporter transcription factor activity; actives raise or lower the signal
Sequence of Myc proto-oncogene protein (Homo sapiens) (P01106 whole entry, looked up): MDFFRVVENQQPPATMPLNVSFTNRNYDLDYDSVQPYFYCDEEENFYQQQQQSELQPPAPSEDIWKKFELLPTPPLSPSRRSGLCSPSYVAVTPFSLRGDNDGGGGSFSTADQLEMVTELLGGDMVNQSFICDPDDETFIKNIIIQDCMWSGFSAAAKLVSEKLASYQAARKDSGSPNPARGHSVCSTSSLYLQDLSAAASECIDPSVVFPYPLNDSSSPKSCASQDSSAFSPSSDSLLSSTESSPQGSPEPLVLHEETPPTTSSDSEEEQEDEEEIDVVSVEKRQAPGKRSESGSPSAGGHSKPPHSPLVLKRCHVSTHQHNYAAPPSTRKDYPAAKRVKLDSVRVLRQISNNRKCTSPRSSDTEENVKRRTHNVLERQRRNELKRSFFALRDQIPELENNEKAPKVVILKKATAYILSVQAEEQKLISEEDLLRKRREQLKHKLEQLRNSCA
How it was run: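 DMSO-normalised, bidirectionally fitted reporter mRNA signal. HepG2 cells transfected with cis reporter constructs, treated 24 h; transcripts detected by RT-PCR, 6-FAM primer extension and CE.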

[9] = ATG_NF_kB_CIS: Attagene CIS-FACTORIAL HepG2 Assay for human Nuclear Factor Kappa B (NF-kB) (AID 2282991); settings: HepG2 Attagene cis-factorial NF-kB reporter mRNA; actives raise or lower the signal
How it was run: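 Endpoint from a 52-component multiplexed HepG2 reporter panel: cis-regulated transcription units transiently transfected, 24 h dosing, reporter mRNA quantified by RT-PCR and capillary electrophoresis, scored as increase or decrease against DMSO.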

[10] = ATG_NRF2_ARE_CIS: Attagene CIS-FACTORIAL HepG2 Assay for human Nuclear Factor Erythroid 2 Related Factor 2 (NFR2) response to Antioxidant Response Elements (ARE) (AID 2282992); settings: HepG2 Attagene ARE/NRF2 reporter, transcription factor activity; actives raise or lower the signal;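 as to AC50: reporter mRNA level measured by RT-PCR and capillary electrophoresis fluorescence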
How it was run: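 Readout: reporter mRNA quantified by RT-PCR plus FAM-labelled primer extension, HpaI digestion and capillary electrophoresis, 24 h after dosing transfected HepG2 cells. Gain or loss of signal is fitted bidirectionally against DMSO baseline.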

[11] = ATG_Oct_MLP_CIS: Attagene CIS-FACTORIAL HepG2 Assay for human Octamer-Binding Transcription Factor (Oct) (AID 2282993); settings: HepG2 Attagene cis-factorial Oct reporter, mRNA; actives raise or lower the signal
How it was run: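 Read-out: reporter mRNA via RT-PCR plus capillary electrophoresis of 6-FAM-labelled fragments. Transiently transfected HepG2, 24 h exposure, endogenous TF activity on cis elements. Gain or loss of signal fitted relative to DMSO.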

[12] = BSK_3C_TissueFactor: BioMAP Diversity Plus: 3C Assay for Tissue Factor Biomarker Activity (AID 2282997); settings: BioMAP 3C HUVEC, tissue factor biomarker readout; actives raise or lower the signal
How it was run: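 In this endothelial system, HUVEC are treated for 24 h and Tissue Factor is assessed by ELISA, normalised to DMSO.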

[13] = BSK_3C_uPAR: BioMAP Diversity Plus: 3C Assay for Urokinase-type plasminogen activator receptor (uPAR) Biomarker Activity (AID 2282998); settings: BioMAP 3C HUVEC, uPAR biomarker ELISA; actives raise or lower the signal
How it was run: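 HUVEC primary cells; 24 h post-dose; uPAR by ELISA; gain or loss of signal fitted bidirectionally vs DMSO baseline.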

[14] = BSK_4H_Eotaxin3: BioMAP Diversity Plus: 4H Assay for Eotaxin 3 Biomarker Activity (AID 2283000); settings: primary human endothelial cells (HUVEC); actives raise or lower the signal
How it was run: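 ELISA quantitation of CCL26 (Eotaxin-3) protein from chemically dosed human vascular endothelial cells at 24 h; increases and decreases both scored relative to DMSO-treated baseline.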

[15] = biological target: Oxysterols receptor LXR-beta (Homo sapiens) (UniProt P55055); assay: ATG_LXRb_TRANS: Attagene TRANS-FACTORIAL HepG2 Assay for human Liver X Receptor beta (LXRb) (AID 2282981; active = hit-call score of the fitted dose curve at least 0.9, where 1 is the maximum); settings: HepG2 Attagene TRANS GAL4-LXRb reporter, mRNA
Sequence of Oxysterols receptor LXR-beta (Homo sapiens) (P55055 whole entry, looked up, the tested form may be a part): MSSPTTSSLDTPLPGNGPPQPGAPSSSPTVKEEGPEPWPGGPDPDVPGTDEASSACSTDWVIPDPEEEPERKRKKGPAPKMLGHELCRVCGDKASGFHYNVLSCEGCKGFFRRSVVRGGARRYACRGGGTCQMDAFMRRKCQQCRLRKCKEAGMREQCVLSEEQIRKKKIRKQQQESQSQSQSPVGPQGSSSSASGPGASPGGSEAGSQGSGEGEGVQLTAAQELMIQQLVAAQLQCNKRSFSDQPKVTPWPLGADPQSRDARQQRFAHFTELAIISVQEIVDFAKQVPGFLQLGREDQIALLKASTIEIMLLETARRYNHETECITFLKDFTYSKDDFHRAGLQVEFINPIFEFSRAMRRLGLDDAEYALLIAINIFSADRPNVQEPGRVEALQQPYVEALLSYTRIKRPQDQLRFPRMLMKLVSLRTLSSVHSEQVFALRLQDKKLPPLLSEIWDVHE
How it was run: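 Measures induction of a Gal4-driven reporter transcript in HepG2 cells expressing an exogenous LXRb-Gal4 fusion. Cells are exposed to compound for 24 h before RNA isolation and RT-PCR with capillary electrophoresis detection.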

[16] = ATG_M_06_TRANS: Attagene TRANS-FACTORIAL HepG2 Assay for M06 Transcription Factor (Internal Marker) (AID 2282983; active = hit-call score of the fitted dose curve at least 0.9, where 1 is the maximum); settings: HepG2 Attagene TRANS M06 internal marker reporter
How it was run: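 Multi-reporter-transfected HepG2, 24 h treatment; reporter transcripts quantified via RT-PCR, primer-extension labelling and CE. DMSO-normalized gain-of-signal fit.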

[17] = ATG_M_32_TRANS: Attagene TRANS-FACTORIAL HepG2 Assay for M32 Transcription Factor (Internal Marker) (AID 2282984; active = hit-call score of the fitted dose curve at least 0.9, where 1 is the maximum;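 also: transcript level of a background control reporter unit measured by RT-PCR and capillary electrophoresis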); settings: HepG2 Attagene TRANS M32 internal marker reporter
How it was run: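 After 24 h dosing of transfected HepG2 cells, total RNA was reverse-transcribed, reporter sequences PCR-amplified, 6-FAM labelled by primer extension and HpaI-digested before capillary electrophoresis. Signal increase over DMSO was fitted.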

[18] = biological target: Cellular tumor antigen p53 (Homo sapiens) (UniProt P04637); assay: ATG_p53_CIS: Attagene CIS-FACTORIAL HepG2 Assay for human p53 Transcription Factor (AID 2282994); settings: HepG2 p53 cis-element reporter, Attagene mRNA; actives raise or lower the signal
Sequence of Cellular tumor antigen p53 (Homo sapiens) (P04637 whole entry, looked up): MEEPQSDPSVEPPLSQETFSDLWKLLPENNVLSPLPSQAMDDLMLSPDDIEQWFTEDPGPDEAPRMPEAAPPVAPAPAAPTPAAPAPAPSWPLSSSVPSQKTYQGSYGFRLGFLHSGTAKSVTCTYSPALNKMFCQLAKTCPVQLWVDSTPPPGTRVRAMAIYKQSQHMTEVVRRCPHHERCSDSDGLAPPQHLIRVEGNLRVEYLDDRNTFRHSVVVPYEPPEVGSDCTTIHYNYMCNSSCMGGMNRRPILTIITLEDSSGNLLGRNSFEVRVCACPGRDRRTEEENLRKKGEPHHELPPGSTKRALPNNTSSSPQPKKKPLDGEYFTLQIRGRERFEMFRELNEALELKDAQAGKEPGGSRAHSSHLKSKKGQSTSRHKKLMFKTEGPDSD
How it was run: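 Read-out: reporter mRNA by RT-PCR plus capillary electrophoresis with fluorescence detection. Human HepG2 liver cells carried transfected multi-reporter cis-element constructs, dosed 24 h. Gain or loss of signal fitted bidirectionally against DMSO control.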

Measured: AC50

c1ccc2sc(SN(C3CCCCC3)C3CCCCC3)nc2c1
active: [8] 8.17 µM | [13] 7.59 µM
not listed: [15] | [16] | [17] | [18]
inactive: all other assays above

COc1ccc(OC)c(OC)c1
not listed: [2] | [4] | [7] | [9] | [12] | [13] | [14]
inactive: all other assays above

CCCCO
inactive: [1] | [3] | [17] | [5] | [6] | [7] | [8] | [10] | [11] | [18]

CCCCCCCCCOC(C)=O
not listed: [2] | [3] | [12] | [13] | [14] | [15] | [16]
inactive: all other assays above

Cc1ncc([N+](=O)[O-])n1C
inactive: [1] | [15] | [4] | [6] | [7] | [8] | [10] | [11] | [18]

CCCCCCCCCCCCCC(=O)O
active: [10] 65.5 µM
not listed: [2] | [9] | [12] | [13] | [14] | [15]
inactive: all other assays above

C=CC(=O)NCOCC(C)C
active: [10] 54.6 µM
not listed: [2] | [12] | [13] | [14] | [15]
inactive: all other assays above

COc1cc(C(C)(C)C)c(O)c(C(C)(C)C)c1
not listed: [3] | [12] | [13] | [14] | [17] | [18]
inactive: all other assays above

CCCC/C=C\CCCCCCCCCC=O
inactive: [1] | [17] | [5] | [6] | [7] | [8] | [9] | [10] | [11] | [18]

CC1CC(OC(=O)c2ccccc2O)CC(C)(C)C1 (centres undefined)
active: [2] 31.1 µM
inactive: [15] | [17] | [5] | [6] | [7] | [8] | [9] | [11] | [18]

OC1OC[C@@H](O)[C@H](O)[C@H]1O (some centres undefined)
not listed: [1] | [4] | [7] | [12] | [16]
inactive: all other assays above

CN1[C@@H]2CC(OC(=O)[C@H](CO)c3ccccc3)C[C@H]1[C@@H]1O[C@@H]12 (some centres undefined)
inactive: [2] | [15] | [16] | [17] | [5] | [11] | [18]

Cc1ccccc1C=O
not listed: [1] | [9] | [12] | [13] | [14] | [16]
inactive: all other assays above

Cc1ccc(O)c(C(C)(C)C)c1
active: [5] 184 µM | [8] 79.5 µM | [9] 100 µM | [11] 143 µM | [13] 20 µM | [14] 35 µM
inactive: [2] | [15] | [17] | [6] | [7] | [18]

O=[N+]([O-])c1ccc(Nc2ccc(Nc3ccccc3)c(S(=O)(=O)O)c2)c([N+](=O)[O-])c1
inactive: [2] | [15] | [17] | [5] | [6] | [7] | [8] | [9] | [11]
active: [10] 171 µM | [18] 178 µM

Nc1nc2ccc([N+](=O)[O-])cc2s1
active: [10] 56.5 µM
not listed: [1] | [12] | [13] | [14] | [15] | [18]
inactive: all other assays above

CC(C)OP(=O)(CP(=O)(OC(C)C)OC(C)C)OC(C)C
not listed: [1] | [3] | [5] | [12] | [13] | [14]
inactive: all other assays above

CC(C)=CCCC(C)=CCCC(C)=CCO
active: [10] 18.8 µM
inactive: [2] | [15] | [17] | [4] | [5] | [6] | [7] | [11] | [18]

CCCCCCCCCCCCN(CCCCCCCCCCCC)CCCCCCCCCCCC
not listed: [1] | [3] | [4] | [8] | [12] | [13] | [14]
inactive: all other assays above

CCCCCOC(=O)CCC
not listed: [1] | [3] | [4] | [12] | [13] | [14] | [16]
inactive: all other assays above

CCCCCCCCC=O
not listed: [1] | [4] | [9] | [12] | [17]
inactive: all other assays above

CC(C)C1CCC(O)CC1 (centres undefined)
not listed: [1] | [3] | [8] | [9] | [12] | [13] | [14]
inactive: all other assays above

C=C(C)C(=O)Nc1ccc(Cl)c(Cl)c1
active: [4] 69.8 µM | [10] 13.6 µM | [11] 26.5 µM
not listed: [1] | [3] | [12] | [13] | [14] | [17]
inactive: all other assays above
